Activity calls are given as the source filed them.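 The calls were made as follows, unless noted: active = compounds lowering colon cancer cell viability after pretreatment blocking the GSK3B kinase; inactive = the rest.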

Experiment [1] is described as follows: Wnt pathway potentiators raising nuclear beta-catenin – imaging, WNT3A-conditioned medium, mouse C2C12, NPC library, primary screen (AID 1117326; in the data active = nuclear beta-catenin stimulation mostly above about 4.2%, no sharp cut-off; inactive = mostly below about 10%; also: reference of the scale not given here). As to conditions: stronger effect = higher value.
Experiment [2] is described as follows: stimulators of insulin release from INS-1E, primary screen, cell-based, 5 mM glucose, NPC library (AID 1117329;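 active = compound raises insulin release from rat beta cells at 5 mM glucose, no numeric limit stated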; also: reference of the scale not given here). As to conditions: rat INS-1E insulin secretion, at 10 µM, stronger effect = higher value.
Experiment [3] in a line: growth inhibition of GSK3B-pretreated HCT116 cells – cell-based, CellTiter-Glo, 0.2 to 20 µM (AID 1117336). Particulars: HCT116 viability after GSK3B inhibitor, at 20 µM, stronger effect = higher value.
Experiment [4] can be described thus: inhibition of endothelial tube formation, primary screen, imaging, VEGF stimulated, CD31 staining, tube area, NPC library (AID 1117340;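 active = compound that reduces growth-factor-driven endothelial tube area in a mixed cell culture, no cutoff stated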). Particulars: VEGF-stimulated ADSC/ECFC co-culture, at 10 µM, stronger effect = higher value.
Experiment [5] is described as follows: GLP1 release stimulators, primary, NCI-H716, NPC library (AID 1117341;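 active = compound raises GLP1 secretion from the human gut endocrine cells, with no numeric limit stated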; also: reference of the scale not given here). Particulars: NCI-H716 cells, at 10 µM, stronger effect = higher value.
Experiment [6] is described as follows: HCT116 colon cancer cell growth inhibition, primary screen, CellTiter-Glo luminescence, NPC library (AID 1117342;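 active = compounds that lower survival of HCT116 colon cancer cells in the luminescence readout, no numeric limit stated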). As to conditions: at 20 µM (top of the series). (Cellular ATP, detected with luciferase, serves as a proxy for viable cell number.)
Experiment [7] in a line: reduced SW480 viability measured with CellTiter-Glo, NPC library, primary (AID 1117343;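 active = compounds that lower viability of the colon cancer cells in the luminescence readout, with no numeric limit stated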). Particulars: CellTiter-Glo luminescence; at 20 µM (top of the series).
Experiment [8] can be described thus: NPC library primary testing for decreased DLD-1 cell viability via CellTiter-Glo (AID 1117346;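 active = compounds that lower survival of DLD-1 colon cancer cells in the luminescence readout, no cutoff given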). As to conditions: DLD-1 viability, CellTiter-Glo luminescence; at 20 µM (top of the series).

As to `OCc1ccc(Cl)cc1Cl`, the nuclear beta-catenin stimulation in experiment [1] (at 10 µM) is 2.2% (inactive); in experiment [1] (stimulation, at 2 µM) it was 0.6%. Moreover, the insulin secretion stimulation in experiment [2] is -2% (inactive). The viability decrease in experiment [3] was 1.6% (inactive). In addition, the tube area decrease in experiment [4] is 13.7% (inactive). Moreover, in experiment [5], the GLP1 secretion stimulation was -5% (inactive). In addition, the inhibition of viability in experiment [6] was -2.7% (inactive). The figures for the viability decrease (inhibition) in experiment [7] and in experiment [8] were 26.9% (inactive) and 13.2% (inactive), respectively.

Turning to `CCc1nnc(NS(=O)(=O)c2ccc(N)cc2)s1`, the nuclear beta-catenin stimulation was -0.1% (inactive) in experiment [1] (at 10 µM) and 2% in experiment [1] (stimulation, at 2 µM). Also, in experiment [2], the insulin secretion stimulation was -0.8% (inactive). Further, the viability decrease in experiment [3] was 5.1% (inactive). In addition, in experiment [4], the tube area decrease was -5.1% (inactive). Further, the GLP1 secretion stimulation in experiment [5] is -0.1% (inactive). Moreover, in experiment [6], the inhibition of viability is -13.8% (inactive). Besides, the viability decrease (inhibition) in experiment [7] is 4.4% (inactive); in experiment [8], -18.9% (inactive).

For the compound `CCC(=O)Oc1ccc2c(c1)CC[C@@H]1[C@H]2CC[C@]2(C)[C@@H](OC(=O)CC)CC[C@@H]12`, the nuclear beta-catenin stimulation in experiment [1] (at 10 µM) was -0.2% (inactive); in experiment [1] (stimulation, at 2 µM), 0.2%. In addition, the insulin secretion stimulation in experiment [2] was 0.1% (inactive). Besides, the viability decrease in experiment [3] is 33.4% (inactive). For the same compound, the tube area decrease in experiment [4] is 28% (inactive). In experiment [5], the GLP1 secretion stimulation was 2.4% (inactive). Also, the inhibition of viability in experiment [6] was 42.6% (inactive). In addition, the values for the viability decrease (inhibition) in experiment [7] and in experiment [8] were 49.6% (inactive) and 2.6% (inactive), respectively.

For the compound `CC1(C)S[C@@H]2[C@H](NC(=O)C(C(=O)Oc3ccc4c(c3)CCC4)c3ccccc3)C(=O)N2[C@H]1C(=O)O` (some centres undefined), the nuclear beta-catenin stimulation was 1% (inactive) in experiment [1] (at 10 µM) and 0.4% in experiment [1] (stimulation, at 2 µM). Further, the insulin secretion stimulation in experiment [2] was 4.4% (inactive). Further, the viability decrease in experiment [3] is -7.7% (inactive). In experiment [4], the tube area decrease is -2.6% (inactive). Besides, the GLP1 secretion stimulation in experiment [5] was -0.3% (inactive). Moreover, the inhibition of viability in experiment [6] is 1.5% (inactive). The figures for the viability decrease (inhibition) in experiment [7] and in experiment [8] were 86% (active) and -6.9% (inactive), respectively.

As to `O=[N+]([O-])c1ccc(Oc2ccc(N=C=S)cc2)cc1`, the nuclear beta-catenin stimulation in experiment [1] (at 10 µM) is 36.7% (inactive); in experiment [1] (stimulation, at 2 µM) it was 1.6%. For the same compound, in experiment [2], the insulin secretion stimulation was -0.5% (inactive). In experiment [3], the viability decrease was 97.7% (active). In addition, the tube area decrease in experiment [4] is 108% (active). Moreover, in experiment [5], the GLP1 secretion stimulation is -5% (inactive). In experiment [6], the inhibition of viability is 98.9% (active). Also, the viability decrease (inhibition) in experiment [7] is 95.7% (active); in experiment [8], 100% (active).

As for `c1ccc2sc(SSc3nc4ccccc4s3)nc2c1`, the nuclear beta-catenin stimulation is 2.2% (inactive) in experiment [1] (at 10 µM) and 0.3% in experiment [1] (stimulation, at 2 µM). For the same compound, in experiment [2], the insulin secretion stimulation is -0.6% (inactive). For the same compound, the viability decrease in experiment [3] was -0.8% (inactive). Moreover, the tube area decrease in experiment [4] is -4.4% (inactive). Also, the GLP1 secretion stimulation in experiment [5] is 22.3% (active). Moreover, in experiment [6], the inhibition of viability was -5.7% (inactive). In addition, the viability decrease (inhibition) in experiment [7] is -1% (inactive); in experiment [8], -20.5% (inactive).

For the compound `CC(C)=CCC/C(C)=C/CC/C(C)=C/CCC(=O)OC/C=C(\C)CCC=C(C)C`, the nuclear beta-catenin stimulation in experiment [1] (at 10 µM) was 0.5% (inactive); in experiment [1] (stimulation, at 2 µM), 0.6%. In experiment [2], the insulin secretion stimulation was 5.2% (inactive). The viability decrease in experiment [3] is -4.2% (inactive). For the same compound, the tube area decrease in experiment [4] is -4.6% (inactive). Further, the GLP1 secretion stimulation in experiment [5] is 3.3% (inactive). In addition, the inhibition of viability in experiment [6] is 1.5% (inactive). Moreover, the results for the viability decrease (inhibition) in experiment [7] and in experiment [8] were -3.7% (inactive) and 2% (inactive), respectively.

On to `O=C(c1cc(O)c(O)c(O)c1)c1ccc(O)c(O)c1O`, for which the nuclear beta-catenin stimulation was 1% (inactive) in experiment [1] (at 10 µM) and 17.1% in experiment [1] (stimulation, at 2 µM). Also, the insulin secretion stimulation in experiment [2] was 6.1% (inactive). The viability decrease in experiment [3] was 98.2% (active). For the same compound, in experiment [4], the tube area decrease was 8.9% (inactive). In experiment [5], the GLP1 secretion stimulation was 4.8% (inactive). For the same compound, in experiment [6], the inhibition of viability is 69.7% (active). In addition, the viability decrease (inhibition) in experiment [7] was 103% (active); in experiment [8], 58.6% (active).

As to `N[C@H](C(=O)O)c1ccc(O)cc1`, the nuclear beta-catenin stimulation in experiment [1] (at 10 µM) was 2.5% (inactive); in experiment [1] (stimulation, at 2 µM) it was 3.1%. The insulin secretion stimulation in experiment [2] is 5.2% (inactive). For the same compound, in experiment [3], the viability decrease is -0.7% (inactive). In addition, the tube area decrease in experiment [4] is -7.9% (inactive). Moreover, in experiment [5], the GLP1 secretion stimulation was -2.9% (inactive). Moreover, in experiment [6], the inhibition of viability is 6% (inactive). In addition, the viability decrease (inhibition) in experiment [7] was 13.1% (inactive); in experiment [8], -2.7% (inactive).

As for `O=S(c1cc(Cl)cc(Cl)c1O)c1cc(Cl)cc(Cl)c1O`, the nuclear beta-catenin stimulation was -0.5% (inactive) in experiment [1] (at 10 µM) and -1.3% in experiment [1] (stimulation, at 2 µM). The insulin secretion stimulation in experiment [2] is 4.7% (inactive). Further, in experiment [3], the viability decrease was 110% (active). The tube area decrease in experiment [4] was 92.8% (active). Moreover, the GLP1 secretion stimulation in experiment [5] is 27.8% (active). The inhibition of viability in experiment [6] was 112% (active). Besides, the viability decrease (inhibition) in experiment [7] was 126% (active); in experiment [8], 101% (active).

In the case of `O=C(O)Cn1cnnn1`, the nuclear beta-catenin stimulation is 0.5% (inactive) in experiment [1] (at 10 µM) and -0.1% in experiment [1] (stimulation, at 2 µM). The insulin secretion stimulation in experiment [2] was -0.9% (inactive). For the same compound, in experiment [3], the viability decrease was -1.1% (inactive). The tube area decrease in experiment [4] was -3.2% (inactive). The GLP1 secretion stimulation in experiment [5] is 3.3% (inactive). In experiment [6], the inhibition of viability was 4.9% (inactive). The values for the viability decrease (inhibition) in experiment [7] and in experiment [8] were -14.8% (inactive) and 6% (inactive), respectively.

Take `CN(C)C(=O)CNC(=O)Cc1ccccc1`: the nuclear beta-catenin stimulation in experiment [1] (at 10 µM) is -0.3% (inactive); in experiment [1] (stimulation, at 2 µM), 2.4%. For the same compound, in experiment [2], the insulin secretion stimulation was 2.5% (inactive). Moreover, the viability decrease in experiment [3] is 4.9% (inactive). Also, the tube area decrease in experiment [4] is 7.1% (inactive). The GLP1 secretion stimulation in experiment [5] was -1.3% (inactive). The inhibition of viability in experiment [6] was 7.5% (inactive). For the same compound, the viability decrease (inhibition) in experiment [7] is -4.5% (inactive); in experiment [8], -0.5% (inactive).

Regarding `CO/N=C(/C(=O)N[C@@H]1C(=O)N2C(C(=O)O)=C(Cn3nnc(C)n3)CS[C@H]12)c1csc(N)n1`, the nuclear beta-catenin stimulation in experiment [1] (at 10 µM) was -0.1% (inactive); in experiment [1] (stimulation, at 2 µM), -1%. The insulin secretion stimulation in experiment [2] is 3.2% (inactive). Further, the viability decrease in experiment [3] was 2.9% (inactive). Besides, the tube area decrease in experiment [4] was 13.4% (inactive). The GLP1 secretion stimulation in experiment [5] was 0.9% (inactive). Also, in experiment [6], the inhibition of viability is -1.5% (inactive). Further, the viability decrease (inhibition) is 10.8% (inactive) in experiment [7] and 1% (inactive) in experiment [8].

Consider `Cc1onc(-c2ccccc2)c1C(=O)Cl`, for which the nuclear beta-catenin stimulation in experiment [1] (at 10 µM) is 0% (inactive); in experiment [1] (stimulation, at 2 µM) it was -1.4%. Further, the insulin secretion stimulation in experiment [2] was 2.75% (inactive). The viability decrease in experiment [3] is 0.5% (inactive). Further, in experiment [4], the tube area decrease was -12.1% (inactive). Further, in experiment [5], the GLP1 secretion stimulation was 1.7% (inactive). Further, in experiment [6], the inhibition of viability was 1.8% (inactive). Also, the results for the viability decrease (inhibition) in experiment [7] and in experiment [8] were -5.7% (inactive) and -12.5% (inactive), respectively.

For `C=CCOc1cc(Cl)ccc1C(=O)NCCN(CC)CC`, the nuclear beta-catenin stimulation in experiment [1] (at 10 µM) was -0.4% (inactive); in experiment [1] (stimulation, at 2 µM) it was 0.3%. In experiment [2], the insulin secretion stimulation was 16.7% (inactive). In addition, the viability decrease in experiment [3] was 11% (inactive). Moreover, the tube area decrease in experiment [4] is -13% (inactive). Besides, the GLP1 secretion stimulation in experiment [5] is 9.1% (inactive). The inhibition of viability in experiment [6] was 30% (inactive). In addition, the viability decrease (inhibition) in experiment [7] was 32.4% (inactive); in experiment [8], -3.9% (inactive).

As to `CO/N=C(/C(=O)N[C@@H]1C(=O)N2C(C(=O)OCOC(=O)C(C)(C)C)=C(C)CS[C@H]12)c1csc(N)n1`, the nuclear beta-catenin stimulation in experiment [1] (at 10 µM) was 1% (inactive); in experiment [1] (stimulation, at 2 µM) it was -2%. Further, the insulin secretion stimulation in experiment [2] was 5.9% (inactive). In experiment [3], the viability decrease was 7.7% (inactive). The tube area decrease in experiment [4] is -11.2% (inactive). Also, the GLP1 secretion stimulation in experiment [5] was -21% (inactive). For the same compound, in experiment [6], the inhibition of viability was 0.6% (inactive). Moreover, the viability decrease (inhibition) in experiment [7] is 15% (inactive); in experiment [8], -8.3% (inactive).

The record behind these values is PubChem BioAssay.
